# PubChem BioAssay AID1578 (Sanford-Burnham Center for Chemical Genomics, 2009)
# Among all 290,000 compounds or so, about 3,000 (1%) were called active. This is one part of a sample in which actives are shown more often than they occur. A number with no mark means an inactive call. No stated cut-off is given here; in the data, active means inhibition mostly above about 36% (no sharp cut-off); inactive means mostly below about 34%.
# Test: inhibition of NOD1-driven NF-kB reporter – cell-based, luminescence, uHTS, primary screen (AID 1578);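 further: HEK-293T reporter cells stimulated with the NOD1 agonist gamma-tri-DAP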
# Settings: NOD1-driven NF-kB luciferase reporter cells, at 4 µM, stronger effect = higher value
row,SMILES,inhibition
1,COc1cc(NC(=O)c2ccc([N+](=O)[O-])o2)ccc1NC(=O)c1cccs1,9.1%
2,CCOc1ccc(/C=N/N2C(=O)C(CC(=O)Nc3ccc(F)cc3F)SC2=NC)cc1OC (stereo unspecified),-23%
3,COc1ccc(N)c2c1C(=O)c1ccccc1C2=O,-34.4%
4,COC(=O)c1cc(C(=O)c2ccccc2)n2c(=O)/c(=C\N(C)C)sc12,-11.3%
5,COc1ccccc1Oc1ccnc2cc(Cl)ccc12,27.5%
6,O=C1NN(c2ccccc2)C(=O)/C1=C/c1ccc(Sc2cccc3ccccc23)o1,74.7% (active)
7,CCOC(=O)C1=C(N)Oc2cc(O)ccc2C1c1ccc([N+](=O)[O-])cc1 (stereo unspecified),67.7% (active)
8,Cc1ccc(/C=C2\SC(=S)N(c3cccnc3)C2=O)cc1,-15%
9,CC1(C)C2C(Cl)(Cl)C2(C)c2ccccc2N1C=O (stereo unspecified),-3.3%
10,Nc1cccc(C(=O)OCC(=O)Nc2cccc3c2C(=O)c2ccccc2C3=O)c1,-3.2%
11,CN(C(=O)COC(=O)/C=C/c1ccc(C(F)(F)F)cc1)C1CCS(=O)(=O)C1 (stereo unspecified),-16.9%
12,O=C(NCC(=O)N1CC(O)CC1C(=O)N1CC(O)CC1C(=O)OCc1ccccc1)OCc1ccccc1 (stereo unspecified),-13.7%
13,O=C(NCCc1ccccc1)C1(S(=O)(=O)c2ccc(Cl)cc2)CC1,7.4%
14,CCOC(=O)/C(=C\c1cccnc1)C(=O)c1cc(C(C)=O)c(Nc2ccccc2)s1,102% (active)
15,Cc1cc(=O)[nH]c(SC(C)C(=O)Nc2cccc3ccccc23)n1 (stereo unspecified),-23.2%
16,COc1ccccc1CNC(=O)C(C)n1nc(C)n2c(cc3occc32)c1=O (stereo unspecified),-26.7%
17,CC(=O)Nc1ccc(S(=O)(=O)N/N=C/c2cccnc2)cc1,-27.3%
18,Cc1ccc(N2CN=c3s/c(=C\c4cccnc4)c(=O)n3C2)cc1,84.1% (active)
19,O=c1cc(CNC2CCCCC2)c2ccccc2[nH]1,11.2%
20,CCOC(=O)CNc1cccc(C(F)(F)F)c1,-35.5%
21,CC(=O)c1ccc(-n2nncc2C(C)(C)C)cc1,60.5%

row,SMILES,inhibition
1,CCSc1nc2ccccc2n1CC(=O)N1CCCCC1,14.8%
2,CN(CCO)c1cnccn1,-22.7%
3,Cc1cccc(OCC(=O)Nc2nc3ccc([N+](=O)[O-])cc3s2)c1,55.9%
4,c1csc(-c2nnc(N3CCOCC3)c3ccccc23)c1,2.4%
5,COC(=O)/C(=C\c1ccc(O)cc1)c1nc2ccccc2[nH]1,-44.4%
6,FC(F)(F)COc1nc(N2CCOCC2)nc(N(c2ccccc2)c2ccccc2)n1,-30.9%
7,Cn1c(SCC(=O)NC2CCCCC2)nnc1-c1ccc(N)cc1,-10.1%
8,Cc1c(Cc2ccccc2)c(=O)n2c([nH]c3ccccc32)c1C#N,90.3% (active)
9,COc1ccc(C(=O)/C=C/C(=O)N(CC(=O)NC2CCCCC2)Cc2ccccc2)c(O)c1,26%
10,CCOC(=O)C1(Cc2ccccc2)CCN(Cc2ccc(C)s2)CC1,-14.9%
11,Nc1cccc(Nc2ncnc3ccccc23)c1,3%
12,Cc1cc(C(=O)CSc2nc(N)cc(=O)[nH]2)c(C)n1-c1ccc(OC(F)F)cc1,45.3% (active)
13,COc1ccc(OC)c(-c2csc(NC(=O)Cc3ccc(OC)c(OC)c3)n2)c1,25.1%
14,O=C(O)c1cccc(NC(=O)c2cc(NC(=O)c3ccccc3)cc(NC(=O)c3ccccc3)c2)c1,12.6%
15,COC(=O)N[C@H](CC(C)=O)c1cccc(C(F)(F)F)c1,-18.1%
16,COc1ccc(C2N3CC4(C)CN2CC(C)(C3)C4=O)cc1OC (stereo unspecified),-7.8%
17,CCOC(=O)N/N=C/c1cn(CCCOc2ccc(C)cc2)c2ccccc12,31.1%
18,O=C(/C=C/c1ccccc1)NC1CCS(=O)(=O)C1 (stereo unspecified),-20%
19,Oc1[nH]c2ccc(Br)cc2c1N=NC(=S)Nc1ccc(F)cc1,-7.9%
20,COc1ccc(-c2[nH]c(-c3ccc(Cl)cc3)nc2SCC(=O)Nc2nccs2)cc1,-3.8%
21,CCOCCCNc1ncnc2c1[nH]c1ccccc12,19.9%

row,SMILES,inhibition
1,Nc1cccnc1S(=O)(=O)c1ccccc1,-2.3%
2,COc1ccc(/C=N/NC(=O)CCn2nnc3ccccc32)cc1,-3.7%
3,Cc1nccn1CC(O)COc1ccc([N+](=O)[O-])cc1 (stereo unspecified),-5.8%
4,CC(C)(C)SCCNS(=O)(=O)c1ccc2ccccc2c1,7.5%
5,CCOC(=O)C(=O)N1CCN(c2nc(-c3ccc(Cl)cc3)cs2)CC1,-19.1%
6,Cc1ccc(C(=O)Nc2ccc(CC(=O)O)cc2)o1,-4.8%
7,CC(NC(=O)/C(C#N)=C/c1ccco1)c1ccccc1 (stereo unspecified),-8.1%
8,CCN(CC)c1c([N+](=O)[O-])c(=O)n(CC)c2ccccc12,-5.5%
9,CCCNS(=O)(=O)c1ccc(CCC(=O)Nc2cc(Cl)ccc2Oc2ccccc2)cc1,79.1% (active)
10,NS(=O)(=O)c1ccc(NCc2cc(Cl)ccc2OCc2ccc(F)cc2)cc1,27.2%
11,CCc1ccc(NC(=O)CSc2nc3cc(C(=O)OC)ccc3c(=O)n2Cc2ccco2)cc1,-7.4%
12,O=C(O)c1ccc2c(c1)ncn2C1CCCCC1,-10.3%
13,O=C(CNC(=O)c1ccc2c(c1)OCO2)N/N=C/c1cccc([N+](=O)[O-])c1,-59.4%
14,COc1ccc(C)cc1NC(=O)CSc1nnc(COc2ccc(C)cc2)n1Cc1ccco1,28.5%
15,Cc1nc(SCC(N)=O)c(C#N)c(C)c1C,5.5%
16,Cc1oc2c(c(=O)c1C)C(=O)CC(c1ccccc1)C2 (stereo unspecified),-15.6%
17,Cc1ccc(S(=O)(=O)NCCNC(=O)c2ccccc2)cc1,-16.6%
18,CCOc1ccccc1NC(=S)N(CCCN1CCOCC1)Cc1cn(C)c2ccccc12,-4.6%
19,COc1cc(C2NC(=S)NC(C)=C2C(=O)Nc2ccc(C)cc2)ccc1O (stereo unspecified),-50%
